Experimental data published in ChEMBL document CHEMBL1961873, “Compounds: GSK PKIS; Assays: Nanosyn kinase panel” (2012).
Several values for one entry are separate records, joined by “and”; a condition that tells them apart may be missing. Equal entries are not always repeated.

Experiments:
[1] = biological target: Serine/threonine-protein kinase pim-2 (Homo sapiens) (UniProt Q9P1W9); settings: at 1 µM;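 note: each value is a mean of the inhibition measurements against the kinase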
[2] = biological target: Serine/threonine-protein kinase pim-3 (Homo sapiens) (UniProt Q86V86); settings: at 0.1 µM
[3] = biological target: Serine/threonine-protein kinase pim-3 (Homo sapiens) (UniProt Q86V86); settings: at 1 µM
[4] = biological target: T1, MAP kinase-activated protein kinase 5 (Homo sapiens) (UniProt Q8IW41); settings: at 0.1 µM
T1 sequence (whole entry): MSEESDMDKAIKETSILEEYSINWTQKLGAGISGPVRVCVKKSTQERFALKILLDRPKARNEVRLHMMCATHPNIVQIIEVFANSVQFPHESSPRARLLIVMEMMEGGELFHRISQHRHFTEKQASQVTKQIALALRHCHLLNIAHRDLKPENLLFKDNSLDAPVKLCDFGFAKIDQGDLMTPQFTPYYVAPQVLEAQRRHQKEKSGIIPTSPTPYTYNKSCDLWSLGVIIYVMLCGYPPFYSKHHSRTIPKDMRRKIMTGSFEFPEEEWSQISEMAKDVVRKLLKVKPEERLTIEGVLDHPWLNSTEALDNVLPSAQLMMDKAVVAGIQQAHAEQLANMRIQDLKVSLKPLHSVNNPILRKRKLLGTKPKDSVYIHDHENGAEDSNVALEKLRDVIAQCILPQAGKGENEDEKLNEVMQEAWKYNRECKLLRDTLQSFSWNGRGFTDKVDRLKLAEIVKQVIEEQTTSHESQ

[5] = biological target: T1, MAP kinase-activated protein kinase 5 (Homo sapiens); settings: at 1 µM
[6] = biological target: Serine/threonine-protein kinase SIK1 (Homo sapiens) (UniProt P57059); settings: at 0.1 µM
Serine/threonine-protein kinase SIK1 (Homo sapiens), sequence (P57059 whole entry): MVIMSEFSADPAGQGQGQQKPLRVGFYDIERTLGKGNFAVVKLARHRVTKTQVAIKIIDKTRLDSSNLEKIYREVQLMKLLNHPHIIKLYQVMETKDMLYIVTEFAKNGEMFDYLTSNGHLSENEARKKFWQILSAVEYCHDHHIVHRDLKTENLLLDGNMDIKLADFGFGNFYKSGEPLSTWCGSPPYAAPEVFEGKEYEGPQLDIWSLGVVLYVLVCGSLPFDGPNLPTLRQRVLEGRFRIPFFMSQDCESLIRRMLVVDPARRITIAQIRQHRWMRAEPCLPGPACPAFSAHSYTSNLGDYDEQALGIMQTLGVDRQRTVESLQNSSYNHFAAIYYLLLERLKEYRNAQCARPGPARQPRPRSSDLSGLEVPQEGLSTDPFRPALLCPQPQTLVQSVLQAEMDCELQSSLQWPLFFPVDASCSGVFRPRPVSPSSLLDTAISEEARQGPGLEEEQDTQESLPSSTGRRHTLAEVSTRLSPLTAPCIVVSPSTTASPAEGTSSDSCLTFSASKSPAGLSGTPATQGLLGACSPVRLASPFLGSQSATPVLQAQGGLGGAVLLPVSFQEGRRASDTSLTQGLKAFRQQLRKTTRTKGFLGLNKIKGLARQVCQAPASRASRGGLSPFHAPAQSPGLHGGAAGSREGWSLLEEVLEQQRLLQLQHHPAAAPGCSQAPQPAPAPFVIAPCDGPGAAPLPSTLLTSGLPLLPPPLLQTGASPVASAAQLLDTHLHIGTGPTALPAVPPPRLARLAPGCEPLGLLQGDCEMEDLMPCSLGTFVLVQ

[7] = biological target: Serine/threonine-protein kinase SIK1 (Homo sapiens) (UniProt P57059); settings: at 1 µM
[8] = biological target: Serine/threonine-protein kinase SIK2 (Homo sapiens) (UniProt Q9H0K1); settings: at 0.1 µM
Serine/threonine-protein kinase SIK2 (Homo sapiens), sequence (Q9H0K1 whole entry, looked up): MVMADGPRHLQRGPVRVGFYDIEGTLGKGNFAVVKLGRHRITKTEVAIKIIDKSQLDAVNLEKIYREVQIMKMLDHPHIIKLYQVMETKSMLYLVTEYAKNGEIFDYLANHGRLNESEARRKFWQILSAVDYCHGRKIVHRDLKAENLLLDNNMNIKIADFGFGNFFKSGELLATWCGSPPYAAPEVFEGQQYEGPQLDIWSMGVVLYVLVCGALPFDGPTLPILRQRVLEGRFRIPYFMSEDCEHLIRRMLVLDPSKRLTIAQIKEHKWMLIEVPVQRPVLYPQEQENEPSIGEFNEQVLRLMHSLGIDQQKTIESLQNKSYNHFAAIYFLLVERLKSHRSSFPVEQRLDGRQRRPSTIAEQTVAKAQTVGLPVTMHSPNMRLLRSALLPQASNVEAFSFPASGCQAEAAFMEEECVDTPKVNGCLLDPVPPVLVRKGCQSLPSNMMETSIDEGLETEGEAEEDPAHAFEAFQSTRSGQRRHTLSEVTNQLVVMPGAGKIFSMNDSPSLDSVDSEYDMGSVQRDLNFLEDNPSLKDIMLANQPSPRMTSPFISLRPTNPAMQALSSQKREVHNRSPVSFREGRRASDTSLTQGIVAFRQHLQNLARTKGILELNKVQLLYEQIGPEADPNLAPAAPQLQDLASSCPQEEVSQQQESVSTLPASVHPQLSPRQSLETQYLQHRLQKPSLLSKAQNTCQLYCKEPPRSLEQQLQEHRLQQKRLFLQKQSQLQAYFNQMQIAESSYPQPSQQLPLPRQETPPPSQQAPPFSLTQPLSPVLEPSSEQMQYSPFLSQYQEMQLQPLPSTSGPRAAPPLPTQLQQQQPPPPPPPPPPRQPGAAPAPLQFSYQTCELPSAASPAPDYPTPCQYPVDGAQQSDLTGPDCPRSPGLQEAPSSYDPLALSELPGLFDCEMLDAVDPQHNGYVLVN

[9] = biological target: Serine/threonine-protein kinase SIK2 (Homo sapiens) (UniProt Q9H0K1); settings: at 1 µM
[10] = biological target: T2, Serine/threonine-protein kinase TBK1 (Homo sapiens) (UniProt Q9UHD2); settings: at 0.1 µM
T2 sequence (whole entry): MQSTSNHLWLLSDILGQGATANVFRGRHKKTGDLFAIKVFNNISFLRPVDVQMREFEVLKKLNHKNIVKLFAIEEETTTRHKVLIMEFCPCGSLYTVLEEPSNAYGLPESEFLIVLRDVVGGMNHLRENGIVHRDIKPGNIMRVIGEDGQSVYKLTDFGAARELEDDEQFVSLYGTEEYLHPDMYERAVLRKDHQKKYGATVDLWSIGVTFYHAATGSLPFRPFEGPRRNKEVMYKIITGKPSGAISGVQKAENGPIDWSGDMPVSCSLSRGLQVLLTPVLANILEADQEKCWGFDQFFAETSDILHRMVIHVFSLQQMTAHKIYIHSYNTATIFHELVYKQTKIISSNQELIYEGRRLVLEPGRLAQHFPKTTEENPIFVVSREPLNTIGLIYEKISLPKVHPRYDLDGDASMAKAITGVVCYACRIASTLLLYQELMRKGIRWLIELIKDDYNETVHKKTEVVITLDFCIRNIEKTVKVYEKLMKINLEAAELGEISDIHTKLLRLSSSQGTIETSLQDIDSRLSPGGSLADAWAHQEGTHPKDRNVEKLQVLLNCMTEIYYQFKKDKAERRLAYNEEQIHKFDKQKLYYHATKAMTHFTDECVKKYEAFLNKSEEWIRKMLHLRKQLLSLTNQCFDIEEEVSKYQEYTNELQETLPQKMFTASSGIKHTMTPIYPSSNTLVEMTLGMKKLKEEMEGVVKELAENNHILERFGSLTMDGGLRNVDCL

[11] = biological target: T2, Serine/threonine-protein kinase TBK1 (Homo sapiens); settings: at 1 µM
[12] = biological target: T3, Testis-specific serine/threonine-protein kinase 1 (Homo sapiens) (UniProt Q9BXA7); settings: at 0.1 µM
T3 sequence (whole entry): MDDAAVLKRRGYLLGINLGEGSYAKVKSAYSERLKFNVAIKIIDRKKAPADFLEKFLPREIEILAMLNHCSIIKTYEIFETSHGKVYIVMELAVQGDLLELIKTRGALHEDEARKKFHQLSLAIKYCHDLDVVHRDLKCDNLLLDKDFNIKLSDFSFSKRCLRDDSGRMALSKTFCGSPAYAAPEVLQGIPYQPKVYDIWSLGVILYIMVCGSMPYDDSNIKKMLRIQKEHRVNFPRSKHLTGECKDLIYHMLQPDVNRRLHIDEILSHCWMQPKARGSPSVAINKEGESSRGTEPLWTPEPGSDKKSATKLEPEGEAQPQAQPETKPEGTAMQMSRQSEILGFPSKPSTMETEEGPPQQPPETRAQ

[13] = biological target: T3, Testis-specific serine/threonine-protein kinase 1 (Homo sapiens); settings: at 1 µM
[14] = biological target: T4, Testis-specific serine/threonine-protein kinase 2 (Homo sapiens) (UniProt Q96PF2); settings: at 0.1 µM
T4 sequence (whole entry): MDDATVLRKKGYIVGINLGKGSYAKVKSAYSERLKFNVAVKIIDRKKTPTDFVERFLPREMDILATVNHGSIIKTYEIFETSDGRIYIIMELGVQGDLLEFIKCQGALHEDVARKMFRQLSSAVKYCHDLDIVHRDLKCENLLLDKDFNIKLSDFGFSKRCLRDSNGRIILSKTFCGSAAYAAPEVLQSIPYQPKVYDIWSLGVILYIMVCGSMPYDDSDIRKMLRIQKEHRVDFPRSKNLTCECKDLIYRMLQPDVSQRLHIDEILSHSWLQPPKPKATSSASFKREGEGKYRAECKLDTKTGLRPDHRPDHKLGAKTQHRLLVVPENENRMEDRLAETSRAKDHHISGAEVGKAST

[15] = biological target: T4, Testis-specific serine/threonine-protein kinase 2 (Homo sapiens); settings: at 1 µM
[16] = biological target: Casein kinase I isoform alpha (Homo sapiens) (UniProt P48729); settings: at 0.1 µM
Casein kinase I isoform alpha (Homo sapiens), sequence (P48729 2-337 limits assumed): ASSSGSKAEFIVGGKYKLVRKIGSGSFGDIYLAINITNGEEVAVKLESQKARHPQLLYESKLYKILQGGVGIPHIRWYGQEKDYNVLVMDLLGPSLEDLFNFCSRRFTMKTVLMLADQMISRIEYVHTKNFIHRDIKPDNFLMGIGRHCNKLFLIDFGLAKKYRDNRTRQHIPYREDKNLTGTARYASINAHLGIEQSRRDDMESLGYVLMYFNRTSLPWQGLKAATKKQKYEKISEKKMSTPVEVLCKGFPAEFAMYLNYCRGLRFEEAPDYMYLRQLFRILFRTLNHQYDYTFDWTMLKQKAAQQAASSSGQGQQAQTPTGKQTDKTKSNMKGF

[17] = biological target: Casein kinase I isoform alpha (Homo sapiens) (UniProt P48729); settings: at 1 µM
[18] = biological target: Casein kinase I isoform gamma-1 (Homo sapiens) (UniProt Q9HCP0); settings: at 0.1 µM
Casein kinase I isoform gamma-1 (Homo sapiens), sequence (Q9HCP0 whole entry, looked up, canonical isoform): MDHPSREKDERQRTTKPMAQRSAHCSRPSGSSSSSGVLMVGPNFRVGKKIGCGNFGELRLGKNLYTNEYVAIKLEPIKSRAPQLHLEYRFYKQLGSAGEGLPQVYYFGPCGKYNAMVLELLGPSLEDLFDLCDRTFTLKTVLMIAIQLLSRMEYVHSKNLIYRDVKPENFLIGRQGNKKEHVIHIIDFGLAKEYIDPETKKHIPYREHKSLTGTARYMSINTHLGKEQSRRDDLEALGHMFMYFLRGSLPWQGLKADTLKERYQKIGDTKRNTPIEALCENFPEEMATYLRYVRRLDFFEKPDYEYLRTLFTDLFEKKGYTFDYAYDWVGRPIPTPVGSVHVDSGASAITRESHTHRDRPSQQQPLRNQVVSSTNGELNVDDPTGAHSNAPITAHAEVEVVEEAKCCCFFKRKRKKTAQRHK

[19] = biological target: Casein kinase I isoform gamma-1 (Homo sapiens) (UniProt Q9HCP0); settings: at 1 µM
[20] = biological target: Casein kinase I isoform gamma-2 (Homo sapiens) (UniProt P78368); settings: at 0.1 µM;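 note: values are mean inhibition figures reported as part of the GSK PKIS dataset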
Casein kinase I isoform gamma-2 (Homo sapiens), sequence (P78368 whole entry, looked up, canonical isoform): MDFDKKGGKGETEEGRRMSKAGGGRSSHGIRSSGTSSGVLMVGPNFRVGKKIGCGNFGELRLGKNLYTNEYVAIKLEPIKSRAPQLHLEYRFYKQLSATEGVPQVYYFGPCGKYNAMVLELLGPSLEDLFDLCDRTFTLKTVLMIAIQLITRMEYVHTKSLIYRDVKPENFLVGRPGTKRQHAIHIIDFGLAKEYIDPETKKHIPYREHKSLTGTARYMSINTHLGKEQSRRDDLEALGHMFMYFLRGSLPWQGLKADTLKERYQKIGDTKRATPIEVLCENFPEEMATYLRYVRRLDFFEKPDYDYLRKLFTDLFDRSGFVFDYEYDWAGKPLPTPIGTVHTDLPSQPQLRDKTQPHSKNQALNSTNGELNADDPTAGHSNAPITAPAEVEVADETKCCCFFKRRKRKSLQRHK

Serine/threonine-protein kinase pim-2 (Homo sapiens), sequence (Q9P1W9 whole entry, looked up): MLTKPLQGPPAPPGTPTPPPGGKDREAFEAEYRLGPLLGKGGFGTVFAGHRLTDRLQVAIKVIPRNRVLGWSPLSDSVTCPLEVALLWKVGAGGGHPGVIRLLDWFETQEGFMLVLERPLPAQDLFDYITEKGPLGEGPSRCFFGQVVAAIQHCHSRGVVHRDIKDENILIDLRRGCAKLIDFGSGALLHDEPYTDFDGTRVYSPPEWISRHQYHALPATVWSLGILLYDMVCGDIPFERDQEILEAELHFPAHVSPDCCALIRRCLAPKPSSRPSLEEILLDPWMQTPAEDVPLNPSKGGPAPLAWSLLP

Row | Structure (SMILES) | inhibition [1] | inhibition [2] | inhibition [3] | inhibition [4] | inhibition [5] | inhibition [6] | inhibition [7] | inhibition [8] | inhibition [9] | inhibition [10] | inhibition [11] | inhibition [12] | inhibition [13] | inhibition [14] | inhibition [15] | inhibition [16] | inhibition [17] | inhibition [18] | inhibition [19] | inhibition [20]
1 | COc1c(C(N)=O)cc(-c2ccc(Cl)cc2)cc1-c1ccc(S(N)(=O)=O)cc1 | -0.88% | -0.2% | 0.43% | 1.35% | 2.31% | 10.7% | 16.1% | 8.28% | 6.93% | 4.69% | 3.5% | 4.67% | 5.11% | 2.57% | 2.89% | 5.95% | 12.6% | 4.33% | 6.12% | 4.61%
2 | CC(C)c1ccc(-c2cc(-c3c[nH]nc3-c3ccccn3)ccn2)cc1 | -0.1% | 0.23% | -0.66% | 0.04% | -0.19% | 0.32% | 0.87% | -2.6% | -1.02% | 0.97% | -0.11% | 0.45% | 0.81% | -0.82% | -1.06% | 3.57% | 9.88% | 0.64% | 2.41% | 0.19%
3 | COc1cccc(Nc2nccc(-c3cnn4ncccc34)n2)c1 | 2.39% | 2.39% | 17.6% | 0.42% | 3.44% | 6.56% | 20.8% | 4.86% | 13.6% | 4.06% | 22.9% | 2.07% | 12.8% | 0.21% | 0.62% | 14.9% | 48% | 2.61% | 20.5% | 4.45%
4 | COc1cc(N2CCN(C(C)C)CC2)ccc1Nc1nc(Nc2cccc(F)c2C(=O)O)c2cc[nH]c2n1 | 0.53% | 1% | 5.92% | 1.35% | 2.28% | 2.77% | 7.48% | 5.27% | 4.22% | 4.45% | 6.19% | 21.1% | 70.9% | 9.88% | 49.2% | 6.82% | 7.9% | 3.56% | 5.73% | 2.68%
5 | Cc1cc(O)cc(C)c1/C=C/c1cncc(C(N)=O)c1 | 0.5% | -0.22% | -1.42% | 0.25% | -0.19% | 48.9% | 89% | 6.79% | 37.5% | 2.21% | 1.71% | 0.78% | 0.81% | 0.45% | -0.39% | -2.11% | 2.52% | 2.23% | 3.19% | 1.83%
6 | O=C1Nc2ccccc2/C1=C1\CCc2cc(O)ccc21 | 1.46% | -1.28% | 3.83% | 1.7% | 2.07% | 2.74% | 18.1% | 5.12% | 21% | 1.68% | 13% | 3.88% | 6.96% | 1.83% | 2.14% | 4.95% | 9.64% | 5% | 6.41% | 3.27%
7 | O=C(O[C@H]1CN[C@H](C#Cc2cc3ncnc(Nc4ccc(OCc5cccc(F)c5)c(Cl)c4)c3s2)C1)N1CCOCC1 | 0.28% | 0.37% | 1.35% | 2.46% | 4.32% | 2.74% | 9.18% | 8.56% | 11.1% | 1.96% | 2.81% | 4.44% | 7.27% | 3.43% | 5.27% | 2.97% | 4.43% | 4.56% | 5.41% | 4.99%
8 | Nc1nccc(-c2c(-c3ccc(F)cc3)ncn2C2CCNCC2)n1 | 1.8% and 0.96% | 0.82% and 0.07% | 11% and 0.53% | -1.67% and 0.07% | -1.48% and 0.35% | -9% and 6.76% | -2.37% and 5.84% | -0.69% and 8.02% | 37.4% and 47.1% | -1.45% and -0.58% | -0.8% and 3.12% | -0.43% and -0.33% | -1.08% and -1.15% | -2.53% and 0.42% | -0.67% and -0.42% | 61.4% and 67% | 85% and 86.4% | -1.9% and 1.36% | 8.77% and 13.7% | -1.89% and 0.78%
9 | CS(=O)(=O)CCNCc1ccc(-c2ccc3ncnc(Nc4ccc(OCc5ccccc5)cc4)c3c2)o1 | 0.74% | 0.79% | 1.6% | 1.45% | 1.42% | 4.11% | 9.04% | 3.65% | 6.41% | 3.64% | 3.03% | 3.31% | 4.28% | 5.73% | 2.17% | 4.49% | 1.55% | 2.67% | 3.35% | 2.72%
